Measured potencies and affinities stand elsewhere. Activity calls are given as the source filed them.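 The calls were made as follows: active = compounds that lower cell ATP signal, with a fitted half-maximal concentration within a set limit; inconclusive = flat curve with moderate signal loss, or poor fit; inactive = the rest.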

The assay is described as follows: viability loss in MITF-independent A375 cells – cell-based, CellTiter-Glo luminescence, dry powder, set 6, counter-screen for MITF inhibitor project, dose response (AID 624488). The note with it: CellTiter-Glo ATP luminescence, 24 h; series mostly up to 35 µM.
Turning to `NC1=C(NS(=O)(=O)c2ccc(Br)cc2)C(=O)c2ccccc2C1=O`, the call was inactive.

As for `NC1=C(NS(=O)(=O)c2cccs2)C(=O)c2ccccc2C1=O`, the outcome was inactive.

Turning to `O=C1C=C(NS(=O)(=O)c2ccc(Br)cc2)C(=O)c2ccccc21`, the molecule was called inactive.

Turning to `NC1=C(NS(=O)(=O)c2ccc(Br)s2)C(=O)c2ccccc2C1=O`, the molecule was called inactive.

As to `O=C1C(NS(=O)(=O)c2ccccc2)=C(c2ccccc2)C(=O)c2ccccc21`, the molecule was classed as inactive.

`O=C1C=C(NS(=O)(=O)c2ccccc2)C(=O)c2ccccc21`: the molecule was called inactive.

In the case of `CNC1=CC(=O)c2ccccc2C1=O`, the molecule was called inactive.

As for `O=C1C=C(NS(=O)(=O)c2cccs2)C(=O)c2ccccc21`, the molecule was classed as inactive.

The values above are taken from PubChem BioAssay AID624488 (Broad Institute, 2012).
